Test results reported in PubChem BioAssay (NCATS).
Inconclusive results are not listed. Calls of active or inactive are those of the source. Calls come from the whole dose curve; as a rule, active = well fitted curve in the direction sought with a large enough effect; inconclusive = small, poorly fitted or top-dose-only effect, or another doubt; inactive = no such curve, though single readings can be large; an effect the other way counts as inactive or inconclusive. Peptide text beside a SMILES is read from it.

Assays:
[1] = target: Flap endonuclease 1 (Homo sapiens) (UniProt P39748); assay: qHTS Validation Assay for the Inhibitors of Human Flap endonuclease 1 (FEN1) (AID 488816)
Procedure, shortened: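 qHTS format: compounds and 10 nM FEN1 incubated 15 min at room temperature before adding 50 nM substrate. Cleavage followed by reads at 0 and 15 min; normalized data fitted to a four-parameter Hill curve.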

[2] = target: M-phase phosphoprotein 8 (Homo sapiens) (UniProt Q99549); assay: qHTS Validation Assay for Inhibitors for MPP8 Chromodomain Interactions with Methylated Histone Tails (AID 488949); note: top concentration of the series differs between compounds; nearly all actives have a fitted effect of over 55% in size
Procedure, shortened: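 MPP8 (50 nM) was pre-bound to 50 nM biotinylated H3(1-18)K9me3 peptide in PBS pH 7.4 with 0.01% Tween-20. Compounds were then added for 30 min at room temperature, and complex disruption was read by AlphaScreen with streptavidin donor and nickel-chelate acceptor beads.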

[3] = target: Methanococcus maripaludis chaperonin (MmCpn) (UniProt Q6LX38); assay: High-Throughput Screening for Modulators of Cytosolic Chaperonin Activity: MmCpn Primary Screen (AID 488978);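 note: 50 nM MmCpn enzyme hydrolysing 30 µM ATP at 37 °C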
Procedure, shortened: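 MmCpn at 50 nM final was preincubated 5 min at RT with compound. ATP was then added at 30 uM final for 10 min at 37 C. ADP formed was detected by Transcreener HTRF (665/590 nm).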

[4] = target: Transient receptor potential cation channel subfamily V member 1 (Homo sapiens) (UniProt Q8NER1); assay: HTS Assay for Compounds that Act as Enhancers of the Vanilloid Receptor 1 (AID 488979)
Description: The transient receptor potential ion channel, family V, number 1, (TRPV1) is one of the most important molecular transducers of painful stimuli and a potential target for analgesic drug development. Although recent clinical trials with orthosteric antagonists have not produced a successful drug because of a hyperthermia side effect and their tendency to block thermal noxious pain, this ion channel is undeniably well placed in the pain pathway, and the idea of blocking pain signals before they enter the CNS is an excellent concept and of proven efficacy when TRPV1 agonists are used. […]
The amount of accumulated calcium is precisely quantified using the FDSS kinetic reader and the calcium dye.
For the HTS assay, freshly prepared cells are plated at a density of 2000/well in 3 ul medium in 1536-well plates and cultured overnight at 35.5C. […] Plates will be loaded into the FDSS kinetic reader and a 1 sec / cycle for 10 second baseline signal will be measured. Compound library will then be added with a pintool at 23 nl and measured kinetically for 3 minutes. This portion of the read is considered the agonist portion of the screen. […] Signal will be measured kinetically for an additional 2 minutes. This portion of the read is considered the allosteric enhancer portion of the screen.
The FDSS reader has a standard filter set capable of measuring calcium bound Fluo-8 (ex=480 and em=520 nm).

[5] = target: Thyrotropin receptor (Homo sapiens) (UniProt P16473); assay: qHTS Assay for Antagonists of the Thyroid Stimulating Hormone Receptor (AID 488980); note: series mostly up to about 58 µM
Procedure, shortened: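 TSHR-transfected HEK293 cells (2000/well) in HEPES-buffered HBSS with 70 uM RO 20-1724 were stimulated with 4 nM TSH (EC80, final) in the presence of compound. cAMP was measured by HTRF competition after lysis and 30 min at RT.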

[6] = target: D(1A) dopamine receptor (Homo sapiens) (UniProt P21728); assay: HTS Assay for Allosteric Agonists of the Human D1 Dopamine Receptor: Primary Screen for Agonists (AID 488981)
Procedure, shortened: (§1)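 Calcium flux in an inducible, force-coupled HEK293 Trex D1 line (overnight at 30 C): agonist mode is the 180 s kinetic read after compound; potentiator mode is the following 180 s read after dopamine at EC20.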

[7] = target: D(1A) dopamine receptor (Homo sapiens) (UniProt P21728); assay: HTS Assay for Allosteric Agonists of the Human D1 Dopamine Receptor: Primary Screen for Potentiators (AID 488982)
Procedure, shortened: as §1

[8] = target: D(1A) dopamine receptor (Homo sapiens) (UniProt P21728); assay: HTS Assay for Allosteric Agonists of the Human D1 Dopamine Receptor: Primary Screen for Antagonists (AID 488983);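 note: calcium flux response to an EC80 dopamine challenge measured with no-wash dye; nearly all actives have a fitted effect of over 65% in size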
Procedure, shortened: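 Calcium flux readout, no-wash dye, inducible HEK293 T-REx D1 line (force-coupled). Compound added after 10 s baseline, 180 s kinetic read; then dopamine at EC80, further 180 s read.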

[9] = target: Tyrosyl-DNA phosphodiesterase 1 (Homo sapiens) (UniProt Q9NUW8); assay: Confirmation Assay for Inhibitors of Tyrosyl-DNA Phosphodiesterase (TDP1) (AID 489007); settings: recombinant human TDP1 enzymatic activity, dose-response; note: potency is the fitted concentration of half-maximal effect; nearly all actives have a fitted effect of over 40% in size
Procedure, shortened: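 AlphaScreen read-out: streptavidin donor and anti-FITC acceptor beads (10 ug/ml) bind intact substrate, so Tdp1 removal of tyrosine-FITC lowers signal. Enzyme 1 nM, substrate 15 nM, 5 min reaction at room temperature after 15 min compound preincubation.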

Measured: Potency

Chain of D(1A) dopamine receptor (Homo sapiens) (P21728 whole entry, looked up): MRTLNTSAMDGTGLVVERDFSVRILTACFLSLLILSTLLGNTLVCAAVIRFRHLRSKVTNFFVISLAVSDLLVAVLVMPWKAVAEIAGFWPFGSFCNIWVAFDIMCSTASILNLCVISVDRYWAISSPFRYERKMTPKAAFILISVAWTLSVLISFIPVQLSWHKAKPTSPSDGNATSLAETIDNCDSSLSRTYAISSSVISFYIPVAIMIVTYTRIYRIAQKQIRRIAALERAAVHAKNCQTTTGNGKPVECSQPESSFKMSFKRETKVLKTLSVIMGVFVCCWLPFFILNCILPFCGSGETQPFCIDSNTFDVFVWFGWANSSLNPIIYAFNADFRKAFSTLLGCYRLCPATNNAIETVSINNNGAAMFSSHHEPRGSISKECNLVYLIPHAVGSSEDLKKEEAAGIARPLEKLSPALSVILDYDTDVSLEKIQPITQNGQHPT
Chain of M-phase phosphoprotein 8 (Homo sapiens) (Q99549 whole entry, looked up): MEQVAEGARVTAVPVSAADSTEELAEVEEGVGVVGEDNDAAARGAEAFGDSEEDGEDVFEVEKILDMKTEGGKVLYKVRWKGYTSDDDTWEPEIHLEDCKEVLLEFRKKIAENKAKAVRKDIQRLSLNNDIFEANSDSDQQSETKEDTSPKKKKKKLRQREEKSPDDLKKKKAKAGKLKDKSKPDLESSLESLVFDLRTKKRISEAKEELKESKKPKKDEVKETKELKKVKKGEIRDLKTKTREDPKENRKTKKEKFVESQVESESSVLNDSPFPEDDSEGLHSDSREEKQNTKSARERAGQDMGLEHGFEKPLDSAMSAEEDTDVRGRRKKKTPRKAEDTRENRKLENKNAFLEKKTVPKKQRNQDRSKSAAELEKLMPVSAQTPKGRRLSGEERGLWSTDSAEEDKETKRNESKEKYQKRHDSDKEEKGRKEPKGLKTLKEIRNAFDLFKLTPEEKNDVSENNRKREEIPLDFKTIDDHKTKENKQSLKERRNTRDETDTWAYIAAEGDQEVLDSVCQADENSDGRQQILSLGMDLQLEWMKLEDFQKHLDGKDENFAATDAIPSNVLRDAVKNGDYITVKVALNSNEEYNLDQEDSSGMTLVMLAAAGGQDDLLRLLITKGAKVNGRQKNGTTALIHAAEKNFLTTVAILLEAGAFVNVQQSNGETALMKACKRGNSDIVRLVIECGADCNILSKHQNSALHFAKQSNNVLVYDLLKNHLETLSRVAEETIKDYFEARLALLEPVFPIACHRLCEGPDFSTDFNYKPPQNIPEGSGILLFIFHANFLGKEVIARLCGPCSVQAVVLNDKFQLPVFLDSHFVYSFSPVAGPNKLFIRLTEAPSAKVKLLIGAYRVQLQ
Chain of Transient receptor potential cation channel subfamily V member 1 (Homo sapiens) (Q8NER1 whole entry, looked up): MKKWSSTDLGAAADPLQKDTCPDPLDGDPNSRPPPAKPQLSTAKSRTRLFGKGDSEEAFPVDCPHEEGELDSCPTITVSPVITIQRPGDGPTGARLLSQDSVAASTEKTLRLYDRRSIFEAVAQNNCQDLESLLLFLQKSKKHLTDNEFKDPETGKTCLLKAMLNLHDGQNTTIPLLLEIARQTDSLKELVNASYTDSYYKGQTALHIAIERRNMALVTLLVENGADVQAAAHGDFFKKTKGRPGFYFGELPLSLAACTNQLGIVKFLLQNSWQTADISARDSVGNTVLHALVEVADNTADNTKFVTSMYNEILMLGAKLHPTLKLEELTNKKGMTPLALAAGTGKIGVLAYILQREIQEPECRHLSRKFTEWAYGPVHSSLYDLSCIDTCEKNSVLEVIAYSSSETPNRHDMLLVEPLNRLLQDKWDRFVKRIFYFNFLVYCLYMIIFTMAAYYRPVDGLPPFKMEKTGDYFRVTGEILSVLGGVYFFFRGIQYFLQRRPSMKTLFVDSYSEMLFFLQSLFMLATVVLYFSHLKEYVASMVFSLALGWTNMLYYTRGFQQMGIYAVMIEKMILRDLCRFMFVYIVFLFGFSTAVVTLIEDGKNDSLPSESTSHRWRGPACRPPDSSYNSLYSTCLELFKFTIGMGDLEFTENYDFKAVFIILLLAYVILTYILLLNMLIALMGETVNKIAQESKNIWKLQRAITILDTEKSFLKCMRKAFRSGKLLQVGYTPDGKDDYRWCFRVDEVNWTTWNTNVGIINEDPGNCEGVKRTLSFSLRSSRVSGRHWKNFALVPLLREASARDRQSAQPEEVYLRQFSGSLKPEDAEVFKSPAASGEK
Chain of Thyrotropin receptor (Homo sapiens) (P16473 whole entry, looked up): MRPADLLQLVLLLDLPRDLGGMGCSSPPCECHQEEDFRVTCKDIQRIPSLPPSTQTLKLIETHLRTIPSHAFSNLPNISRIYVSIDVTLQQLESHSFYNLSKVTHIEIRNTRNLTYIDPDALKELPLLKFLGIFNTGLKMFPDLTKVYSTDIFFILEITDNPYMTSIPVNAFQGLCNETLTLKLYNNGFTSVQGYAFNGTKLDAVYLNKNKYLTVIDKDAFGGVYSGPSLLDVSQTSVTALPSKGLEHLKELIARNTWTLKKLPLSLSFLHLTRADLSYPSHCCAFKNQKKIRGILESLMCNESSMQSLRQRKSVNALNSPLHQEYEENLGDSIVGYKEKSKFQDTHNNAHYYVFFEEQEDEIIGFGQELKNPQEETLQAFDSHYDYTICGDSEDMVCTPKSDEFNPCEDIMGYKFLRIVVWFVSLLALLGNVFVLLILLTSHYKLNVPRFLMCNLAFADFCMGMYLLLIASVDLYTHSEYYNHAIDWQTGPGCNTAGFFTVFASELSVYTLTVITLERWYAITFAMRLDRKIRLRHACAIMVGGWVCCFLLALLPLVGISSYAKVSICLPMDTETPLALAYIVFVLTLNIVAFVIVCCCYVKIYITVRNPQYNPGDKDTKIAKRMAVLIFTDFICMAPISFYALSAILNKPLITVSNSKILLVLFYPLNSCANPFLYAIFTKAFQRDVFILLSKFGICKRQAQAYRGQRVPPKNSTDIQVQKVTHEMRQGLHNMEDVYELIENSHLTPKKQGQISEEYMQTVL
Chain of Tyrosyl-DNA phosphodiesterase 1 (Homo sapiens) (Q9NUW8 whole entry, looked up): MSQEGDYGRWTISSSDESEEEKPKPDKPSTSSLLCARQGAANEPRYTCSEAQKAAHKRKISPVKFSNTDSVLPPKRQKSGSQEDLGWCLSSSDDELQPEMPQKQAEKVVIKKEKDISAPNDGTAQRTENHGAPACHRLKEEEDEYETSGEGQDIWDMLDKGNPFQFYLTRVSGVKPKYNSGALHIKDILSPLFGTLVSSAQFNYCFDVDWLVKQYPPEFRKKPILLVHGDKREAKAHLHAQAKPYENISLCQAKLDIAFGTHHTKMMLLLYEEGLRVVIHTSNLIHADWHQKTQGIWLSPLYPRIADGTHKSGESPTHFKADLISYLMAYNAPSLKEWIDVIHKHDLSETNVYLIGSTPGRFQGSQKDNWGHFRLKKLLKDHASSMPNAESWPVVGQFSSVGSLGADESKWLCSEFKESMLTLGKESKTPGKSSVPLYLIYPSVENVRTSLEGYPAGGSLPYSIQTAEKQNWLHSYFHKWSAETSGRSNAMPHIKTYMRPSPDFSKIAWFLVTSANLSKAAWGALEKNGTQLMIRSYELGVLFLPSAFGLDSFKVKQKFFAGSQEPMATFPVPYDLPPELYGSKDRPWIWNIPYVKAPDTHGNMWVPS
Chain of Flap endonuclease 1 (Homo sapiens) (P39748 whole entry, looked up): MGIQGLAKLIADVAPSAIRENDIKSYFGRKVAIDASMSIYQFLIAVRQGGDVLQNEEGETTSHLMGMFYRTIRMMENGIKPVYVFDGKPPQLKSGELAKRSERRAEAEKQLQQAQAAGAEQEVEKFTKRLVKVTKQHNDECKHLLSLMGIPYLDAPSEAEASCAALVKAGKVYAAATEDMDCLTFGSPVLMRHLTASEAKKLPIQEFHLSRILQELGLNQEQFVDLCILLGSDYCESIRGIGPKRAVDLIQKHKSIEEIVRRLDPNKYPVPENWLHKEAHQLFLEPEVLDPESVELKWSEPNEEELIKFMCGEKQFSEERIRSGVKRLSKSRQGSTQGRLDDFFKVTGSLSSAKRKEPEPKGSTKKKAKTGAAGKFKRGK
Chain of Methanococcus maripaludis chaperonin (MmCpn) (Q6LX38 1-543): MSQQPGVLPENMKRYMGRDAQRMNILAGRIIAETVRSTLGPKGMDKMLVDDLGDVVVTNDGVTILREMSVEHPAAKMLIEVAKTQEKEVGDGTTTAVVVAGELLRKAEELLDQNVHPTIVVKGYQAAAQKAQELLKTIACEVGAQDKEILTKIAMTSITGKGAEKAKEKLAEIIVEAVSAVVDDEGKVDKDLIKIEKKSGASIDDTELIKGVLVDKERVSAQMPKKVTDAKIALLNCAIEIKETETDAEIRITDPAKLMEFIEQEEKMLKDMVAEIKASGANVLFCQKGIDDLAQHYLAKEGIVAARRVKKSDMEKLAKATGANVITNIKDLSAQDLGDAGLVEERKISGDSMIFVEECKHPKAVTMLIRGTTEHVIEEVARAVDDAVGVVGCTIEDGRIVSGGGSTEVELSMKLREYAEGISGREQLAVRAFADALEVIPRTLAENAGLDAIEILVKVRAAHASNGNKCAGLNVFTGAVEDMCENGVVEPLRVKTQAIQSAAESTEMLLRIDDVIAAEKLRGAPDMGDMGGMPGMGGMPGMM

CN1Cc2c(N)cccc2C(c2ccccc2)C1 (stereo not drawn)
not listed: [9]
inactive: all other assays above

CC[N+](C)(C)Cc1ccccc1Br
inactive: [2] | [4] | [5]

CC(=O)N[C@@H](CC(=O)O)C(=O)N[C@@H](CCC(=O)O)C(=O)O (Ac-Asp-Glu-OH)
active: [9] 25.1 µM

O=C(O)c1cc(O)c2c(c1)[O][Bi][O]2
active: [9] 15.8 µM
